# Reference: ChEMBL document CHEMBL3433997, “St. Jude Leishmania screening dataset” (2016)
# Legend:
# Type in all cases: functional
# [1] = biological target: Solute carrier family 2, facilitated glucose transporter member 1 (Homo sapiens) (UniProt P11166); assay: ST_JUDE_LEISH: Cytotoxicity at 2uM final concentration against transgenic Leishmania Mexicana promastigotes LmGLUT1 that are glucose transport deficient and complemented with the human glucose transporter GLUT1. Activity is measured by DNA content using SYBR green in vitro
# Sequence of Solute carrier family 2, facilitated glucose transporter member 1 (Homo sapiens) (P11166 whole entry): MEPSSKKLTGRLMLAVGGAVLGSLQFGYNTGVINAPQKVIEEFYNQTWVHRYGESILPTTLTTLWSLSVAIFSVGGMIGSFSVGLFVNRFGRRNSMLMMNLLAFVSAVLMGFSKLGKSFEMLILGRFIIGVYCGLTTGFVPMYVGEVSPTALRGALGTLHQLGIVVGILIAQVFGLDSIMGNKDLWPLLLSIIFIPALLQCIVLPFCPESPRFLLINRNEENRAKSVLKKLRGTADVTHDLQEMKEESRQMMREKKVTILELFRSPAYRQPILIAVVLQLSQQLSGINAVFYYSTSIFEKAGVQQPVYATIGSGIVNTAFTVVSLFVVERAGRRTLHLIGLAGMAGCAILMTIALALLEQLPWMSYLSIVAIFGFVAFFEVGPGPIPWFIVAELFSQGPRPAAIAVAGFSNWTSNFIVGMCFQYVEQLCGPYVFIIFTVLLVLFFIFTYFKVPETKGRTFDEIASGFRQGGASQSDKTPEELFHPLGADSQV
# [2] = biological target: Hexose transporter 1 (Plasmodium falciparum) (UniProt O97467); assay: ST_JUDE_LEISH: Cytotoxicity at 2uM final concentration against transgenic Leishmania Mexicana promastigotes LmPfHT that are glucose transport deficient and complemented with the Plasmodium falciparum hexose transporter. Activity is measured by DNA content using SYBR green in vitro
# [3] = biological target: Glucose transporter (Leishmania mexicana) (UniProt O61059); assay: ST_JUDE_LEISH: Cytotoxicity at 2uM final concentration against transgenic Leishmania Mexicana promastigotes LmGT2 that are glucose transport deficient and complemented with the L. Mexicana glucose transporter 2. Activity is measured by DNA content using SYBR green in vitro
Compound,inhibition [1],inhibition [2],inhibition [3]
CC(=O)N(Cc1nc(-c2cc(C(F)(F)F)cc(C(F)(F)F)c2)cs1)c1c(C)cccc1C,4.36%,4.86%,4.36%
Cc1cccc(-c2cccc(CNc3nc(NCCc4ccc(O)cc4)nc(N4CCNCC4)n3)c2)c1,2.88%,3.88%,2.83%
O=C(NCCNc1ccnc(NCc2ccc(F)cc2)n1)c1cc2ccccc2s1,4.76%,4.26%,-0.4%
CC(=O)N1N=C(c2ccc(F)cc2)Sc2c1nc(C1CCCCC1)n2C(C)=O,8.37%,6.09%,7.07%
CC1CCN(Cc2cccc(C(=O)NCc3ccc(F)c(-c4cccc(CN5CCN[C@@H](C)C5)c4)c3)c2)CC1,1.17%,0.82%,1.82%
NCc1ccc(Nc2nccc(Nc3ccc(-c4ccccc4)cc3)n2)cc1,2.28%,4.91%,0.24%
CCC(C)c1cnc2nc(N)nc(N)c2c1C (stereo unspecified),1.18%,1.66%,2.42%
NC1=NC(c2ccccc2)(c2ccccc2)C(=O)N1CCOc1ccccc1,1.06%,0.96%,2%
COC(=O)c1c(C#N)c(OC)cc(O)c1CSC[C@H](Nc1nc(-c2ccc([N+](=O)[O-])cc2)cs1)C(=O)NCCN1CCCCC1,-1.73%,0.29%,-0.42%
COCCOc1cccc(CN2CCC(c3cc4nc(C)cc(C(F)(F)F)n4n3)C2)c1 (stereo unspecified),-2.12%,4.65%,0.83%
Nc1cc(C(F)(F)F)ccc1Cl,-1.56%,-2.13%,-2.26%
N#Cc1cccc(NC(=O)Nc2ccc(-c3cccc(-c4nc5cc(F)ccc5[nH]4)c3)cc2)c1,3.67%,1.58%,4.18%
Cc1cccc(C(=O)Nc2ccnc(N(C)CCCN(C)Cc3cccc(C#N)c3)c2)c1,5.76%,4.86%,2.02%
Cc1nc(N)nc(N)c1-c1ccc(Cl)cc1,3.05%,2.21%,2.37%
CCN1CCC(N(Cc2ccc(-c3ccc(C(F)(F)F)cc3)cc2)C(=O)Cn2c(SCc3ccc(F)cc3)nc(=O)c3c2CCC3)CC1,-0.04%,-0.63%,-2.05%
Cc1ccc(Cn2c(N3CCC(C(=O)NCc4cccs4)CC3)nc3ccccc32)cc1,1.76%,2.67%,7.85%
Cc1ccc(-c2cc(C(=O)Nc3ccc(S(=O)(=O)N4CCOCC4)cc3)[nH]n2)c(O)c1C,4%,0.56%,-1.4%
C#CCCOc1ccc2ccccc2c1CNCCCCCCNCc1c(OCCC#C)ccc2ccccc12,-1.76%,3.36%,-0.13%
CN1CCCC(CN2CCN(Cc3ccc(-c4ccc(-c5nc6ccccc6[nH]5)s4)cc3)CC2)C1 (stereo unspecified),22.9%,34.8%,9.58%
Cc1nc(N)nc(N)c1OCc1ccc(Cl)c(Cl)c1,0.66%,1.73%,2.48%
CC(C)(CNCc1ccccc1)c1nc(-c2ccc(Cl)c(O)c2)c(-c2ccncc2)[nH]1,4.28%,4.73%,3.53%
CC(C)NCc1ccc(-c2cccc(NC(=O)c3ccc(C#N)cc3)c2)cc1,6.75%,4.9%,7.32%
Fc1cc(Cl)ccc1Nc1ccnc2cc(-c3ccc(CN4CCCCC4)o3)ccc12,2.55%,1.59%,0.77%
COc1ccc2sc(CNCCCNc3cc(=O)c4ccccc4[nH]3)c(Cl)c2c1,3.04%,3.59%,4.49%

Compound,inhibition [1],inhibition [2],inhibition [3]
O=C(NC1CCC1)C1CCN(C(c2ccccc2)c2cc(F)cc(F)c2)CC1 (stereo unspecified),6.73%,7.32%,6.61%
Cc1cc(NC(=O)c2ccco2)ccc1OC1CCN(Cc2ccc(C#N)cc2)CC1,1.63%,1.09%,1.11%
CCNc1cc(-c2cccc(OC)c2)nc(Nc2ccc(F)cc2)n1,7.43%,7.1%,2.87%
Cc1cc(NC(=O)c2ccsc2)ccc1OC1CCN(Cc2ccc(F)cc2)CC1,-0.33%,2.48%,1.6%
Cc1cc(N2CCCCC2)nc2ccc(NC(=O)c3cc(=O)c4ccccc4o3)cc12,5.94%,7.2%,0.66%
CCc1c(CCNCCCCCCNCCc2ccc(OC)cc2)ccc(OC)c1OC,5.63%,5.5%,5.8%
COc1ccc(Cl)cc1N1CCN(CCCNC(=O)c2ccc(-c3nc4cc(Cl)c(C)cc4[nH]3)c(F)c2)CC1,1.96%,0.19%,0.07%
O=C(N[C@@H](CC1CCCCC1)C(=O)NC1CCCCCC1)c1ccc(O)c(-c2ccc(Cl)c(Cl)c2)c1,-0.25%,1.39%,0.88%
CN(C)c1ccc(-c2ccc(C(=O)NC3CCN(Cc4ccc5c(c4)OCCO5)CC3)s2)cc1,4.82%,6.3%,3.8%
c1ccc2[nH]c(-c3ccc(-c4ccc(CN5CCN(CCN6CCOCC6)CC5)cc4)s3)nc2c1,10.4%,9.34%,7.67%
COc1ccc(CN2CCC(CN3CC4(OC3=O)c3ccccc3-c3ccccc34)C2)c(O)c1 (stereo unspecified),10.8%,9.02%,11%
O=C(Nc1ccc(-c2nc3ccccc3[nH]2)cc1)c1ccc(N2CCCC2)c([N+](=O)[O-])c1,0.71%,2.01%,1.2%
N#Cc1cccc(C(=O)Nc2ccc(-c3cccc(CN4CCC(O)CC4)c3)cc2)c1,0.21%,0.35%,-0.04%
NCCCOc1cnc(-c2ccccc2)c2nc(-c3nonc3N)n(CCc3ccccc3)c12,4.6%,2%,1.33%
N[C@@H](COc1cccc2c(-c3ccncc3)c(-c3cccc(NC(=O)Nc4ccccc4)c3)nn12)c1ccccc1,-2.24%,-1.71%,-2.62%
N#Cc1cc(C(=O)Nc2ccccc2)c(N)nc1SCC(=O)NC(c1ccccc1)c1cccs1 (stereo unspecified),4.19%,1.36%,4.48%
NC(=O)c1cc2nc(Nc3ccc(F)cc3)nc(Nc3ccc(S(N)(=O)=O)cc3)c2[nH]1,1.3%,0.26%,0.35%
c1ccc(CNc2nc(NCCc3c[nH]cn3)nc(NCc3cccc4ccccc34)n2)cc1,-1.52%,0.21%,-0.28%
COc1ccc(NC(=O)/C=C/c2ccccc2Cl)cc1OCCN1CCC(Cc2cc3ccccc3[nH]2)CC1,3.32%,1.85%,-2.57%
Cc1ccc2c(=O)cc(CCc3cccc(F)c3F)n(CC(=O)N(Cc3ccc(-c4ccc(C(F)(F)F)cc4)cc3)C3CCN(C(C)C)CC3)c2n1,-2.51%,-0.71%,-1.8%
COc1ccc(CN2CCC(CNCCc3c(Cl)cccc3Cl)CC2)cc1,7.06%,8.38%,9.64%
CCN(CC)C(C)(C)CN(Cc1ccc(-c2ccc(C(F)(F)F)cc2)cc1)C(=O)Cn1c(CCc2cccc(F)c2F)nc(=O)c2ccccc21,6.6%,5.18%,5.98%
CCCCN(C)CC#Cc1ccc2[nH]c(C)c(Cl)c(=O)c2c1,3.48%,3.22%,2.37%
